In PubChem BioAssay (NCATS):
Inconclusive results are not listed. Unmarked numbers belong to inactive results. The call rests on the fitted dose curve; in most records, active means well fitted inhibition curve with a large enough effect; inconclusive means small, poorly fitted or top-dose-only effect, or effect the other way; inactive means flat fitted curve, though single readings scatter.

molecular target: ATP-dependent 6-phosphofructokinase (Trypanosoma brucei brucei) (UniProt O15648); experiment: qHTS Assay to Find Inhibitors of T. brucei phosphofructokinase: hit validation (AID 492961);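 further: luminescence reports ADP formed as PFK phosphorylates fructose-6-phosphate with ATP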; details: T. brucei PFK, ADP-Glo luminescence; series mostly up to 51.4 µM; activity change, negative = inhibition: at the top concentration
Excerpt: NIH Molecular Libraries Probe Production Network [MLPCN] NIH Chemical Genomics Center [NCGC] Grant: 1 R03 MH092153-01 PI Name: Malcolm Walkinshaw, University of Edinburgh NCGC Assay Overview: Various species of the protozoan family Trypanosomatidae are responsible for a range of serious human diseases in tropical and subtropical areas of the world. […] Many of the disorders caused by trypanosomatids are fatal if left untreated, but most currently used drugs are inefficient and toxic. […] Oxidative metabolism involving the mitochondrial tricarboxylic acid cycle and oxidative phosphorylation are repressed in these parasites, and recent RNA interference (RNAi) experiments have shown that even partial depletion of certain individual glycolytic enzymes can lead to the death of cultured parasites. One such glycolytic enzyme, phosphofructokinase (PFK), catalyzes the formation of fructose-1,6-bisphosphate (F1,6BP) and ADP from fructose-6-phosphate (F6P) and ATP, and in many metabolic circumstances makes an important contribution to the control of flux through the glycolytic pathway. As a specific glycolytic target, PFK is particularly attractive as it catalyzes the first irreversible step in glycolysis, and structural and kinetic studies have shown very substantial and essential differences from corresponding host enzymes, allowing for the discovery of parasite-selective inhibitors. The goal of this screen is to find small-molecule inhibitors of T. brucei PFK using a biochemical assay that measures PFK activity as a function of ADP production. A luminescence-based assay for T. brucei PFK activity has been developed which uses luciferase to detect production of ADP. Traditional luciferase-based nucleotide detection reagents rely on ATP production as a direct substrate for the luciferase reaction; however, PFK catalyzes the transfer of a phosphate from ATP to F6P, resulting in the net depletion of ATP. To directly measure the ADP product of the PFK reaction, we used the ADP-Glo detection kit (Promega), which utilizes two separate reactions to 1) deplete all remaining uncatalyzed ATP and 2) convert all remaining ADP to ATP, which is then detected through a traditional luciferase-coupled reaction. Compounds were screened as a concentration-titration series that ranged from 57 uM to 0.7 nM.
NCGC Assay Protocol Summary: Substrate buffer was dispensed into white, solid 1536-well plates at 3uL/well in 0.1M triethanolamine (TEA) buffer, pH 8.0, containing final concentrations of 5 mM MgCl2, 0.01% Tween20, 0.5 mM fructose-6-phosphate (F6P) and 0.1mM ATP. Then, 23 nL of compounds or DMSO were delivered to each well using a pin tool. One uL T. brucei PFK (0.1M TEA, 0.01% Tween20, 0.1% bovine serum albumin (BSA) and 1.25nM PFK, final concentrations) was then dispensed, and plates were incubated at room temperature for 45 min. The luminescent detection reagent, ADP-Glo (Promega), was then added in two steps: the first reagent, ADP-Glo (which converts remaining uncatalyzed ATP), was added at 2.5uL/well and incubated for ten minutes at room temperature, and the second component, Kinase Detection reagent (which converts ADP to ATP as a substrate for luciferase-based luminescence), was added immediately after at 5uL/well, followed by one final ten minute room temperature incubation. The plates were measured on a ViewLux plate reader for luminescent signal using a clear filter with a one second exposure. The %Activity was determined from the corrected luminescence values. As no specific T. brucei PFK inhibitors have been identified in the literature, 1x (1.25nM) and 0x PFK enzyme controls (untreated) were included to normalize %Activity of identified inhibitors; 0x enzyme values corresponded to 100%Activity (full inhibition), while 1x PFK enzyme values were used to normalize 0%Activity (no inhibition). Concentration-response curves were fitted to the signals arising from the resulting luminescence. […]

ATP-dependent 6-phosphofructokinase (Trypanosoma brucei brucei), sequence (O15648 whole entry, looked up): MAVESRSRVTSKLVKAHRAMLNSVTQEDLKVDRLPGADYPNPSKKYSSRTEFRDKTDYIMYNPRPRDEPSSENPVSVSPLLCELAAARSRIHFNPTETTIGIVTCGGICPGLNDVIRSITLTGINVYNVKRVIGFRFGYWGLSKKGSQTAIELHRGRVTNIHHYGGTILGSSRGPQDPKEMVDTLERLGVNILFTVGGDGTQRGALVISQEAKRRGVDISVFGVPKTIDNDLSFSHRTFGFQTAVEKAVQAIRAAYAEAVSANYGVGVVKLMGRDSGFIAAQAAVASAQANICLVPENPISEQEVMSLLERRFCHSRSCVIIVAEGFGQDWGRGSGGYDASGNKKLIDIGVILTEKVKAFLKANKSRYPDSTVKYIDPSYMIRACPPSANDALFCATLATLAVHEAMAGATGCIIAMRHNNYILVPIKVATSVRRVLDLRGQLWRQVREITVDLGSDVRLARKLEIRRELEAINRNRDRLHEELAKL

Structure (SMILES) | activity change, negative = inhibition [%]
OCCOC[C@H]1O[C@H](OCCO)[C@H](OCCO)[C@@H](OCCO)[C@@H]1OCCO (tested in a mixture with another compound) | 2.12
C#C[C@]1(O)CC[C@H]2[C@H]3[C@H](CC[C@@]21C)C1=C(CC(=O)CC1)C[C@@H]3C | 9.78
O=c1ccn(C2OC(COP(=O)(O)OC3C(CO)OC(n4ccc(=O)[nH]c4=O)C3O)C(O)C2O)c(=O)[nH]1 (stereo not given) | -14.2
Cc1cnc(C(=O)O)cn1 | -19.2
CC1(Cn2ccnn2)[C@H](C(=O)O)N2C(=O)C[C@H]2S1(=O)=O (stereo not given in full) | -4.42
CC1(C)CC1C(=O)N/C(=C/CCCCSCC(N)C(=O)O)C(=O)O (stereo not given) | 12.4
O=C(O)CC(O)CC(O)/C=C/c1c(C2CC2)nc2ccccc2c1-c1ccc(F)cc1 (stereo not given) | -0.167
CC1CN(c2c(F)c(N)c3c(=O)c(C(=O)O)cn(C4CC4)c3c2F)CC(C)N1 (stereo not given) | -5.95
O=c1[nH]c(=O)n(C2C[C@H](O)[C@@H](CO)O2)cc1C(F)(F)F (stereo not given in full) | -8.39
COc1ccc(C(=O)/C(Br)=C/C(=O)O)cc1 | -6.99
C=C1CC2C3C=C(C)C4=CC(=O)CCC4(C)C3CCC2(C)[C@@]1(OC(C)=O)C(C)=O (stereo not given in full) | 3.27
COc1ccc2cc1Oc1cc3c(cc1OC)CC[N+](C)(C)C3Cc1ccc(cc1)Oc1c(OC)c(OC)cc3c1C(C2)[N+](C)(C)CC3 (stereo not given) | 2.75
CCN(CC)C(=O)Nc1ccc(OC[C@H](O)CNC(C)(C)C)c(C(C)=O)c1 | 3.2
CO/N=C(/C(=O)N[C@@H]1C(=O)N2C(C(=O)O)=C(CSc3nc(C)c(CC(=O)O)s3)CS[C@H]12)c1csc(N)n1 | 11.5
CN1[C@H]2CC(OC(=O)[C@H](CO)c3ccccc3)C[C@H]1[C@H]1O[C@H]12 (stereo not given in full) | 15.7
C=C[C@H]1CN2CCC1C[C@H]2[C@H](O)c1ccnc2ccc(OC)cc12 (stereo not given in full) | -0.0422
Nc1nc2[nH]cc(CCc3ccc(C(=O)NC(CCC(=O)O)C(=O)O)cc3)c2c(=O)[nH]1 (stereo not given) | 6.73
C=C1[C@@H]2CC[C@H](C2)C1(C)C | 0
COc1cccc2c1C(=O)c1c(O)c3c(c(O)c1C2=O)C[C@@](O)(C(=O)CO)C[C@@H]3OC1CC(N)C(O)C(C)O1 (stereo not given in full) | -3.71
COc1cc2c(cc1O)CCN[C@@]21CS[C@H]2c3c(OC(C)=O)c(C)c4c(c3C(COC1=O)N1C2C2c3c(cc(C)c(OC)c3O)CC([C@@H]1O)N2C)OCO4 (stereo not given in full) | 13.3

Structure (SMILES) | activity change, negative = inhibition [%]
CCCC(=O)Nc1c(I)cc(I)c(C[C@H](CC)C(=O)O)c1I | -11.6
C[n+]1c2cc(N)ccc2cc2ccc(N)cc21 | -10.4
CCC(=O)O[C@]1(C(=O)CCl)[C@@H](C)CC2C3C[C@H](F)C4=CC(=O)C=CC4(C)[C@@]3(F)C(O)CC21C (stereo not given in full) | -3.18
OCC1O[C@H](O[C@H]2C(O)C(O)C(O)O[C@@H]2CO)C(O)C(O)C1O (stereo not given in full) | -2.2
C[C@@H]1CCN(C(=O)[C@H](CCCNC(=N)N)NS(=O)(=O)c2cccc3c2NC[C@H](C)C3)[C@@H](C(=O)O)C1 | 2.43
CCN(CC)C(=O)[C@@]1(c2ccccc2)C[C@@H]1CN | 3.37
Nc1nc(Cl)nc2c1ncn2[C@@H]1O[C@H](CO)[C@H](O)C1F (stereo not given in full) | -7.88
CC[C@@]1(O)CC2CN(CCc3c([nH]c4ccccc34)[C@](C(=O)OC)(c3cc4c(cc3OC)N(C)C3[C@@](O)(C(=O)OC)C(OC(C)=O)[C@]5(CC)C=CCN6CC[C@@]43C65)C2)C1 (stereo not given in full) | -3.05
CC1CCC(O)C/C1=C\C=C1/CCCC2(C)C1CCC2C(C)/C=C/C(C)C(C)C (stereo not given) | 3.67
CCN(CC)CCOCCOC(=O)C(CC)(CC)c1ccccc1 (tested in a mixture with another compound) | -0.638
CN[C@H](C)CCC=C(C)C | 6.62
C#C[C@@]1(O)CC[C@@H]2[C@H]3CCC4=C/C(=N\O)CC[C@H]4[C@@H]3CC[C@]21CC | 3.46
OCC1O[C@@H](O[C@@H]2C(CO)OC(O)C(O)C2O)C(O)C(O)C1O (stereo not given in full) | 0.838
Nc1ncn(C2C[C@H](O)[C@@H](CO)O2)c(=O)n1 (stereo not given in full) | -6.37
CC1=C(C/C=C(\C)CCCC(C)CCCC(C)CCCC(C)C)C(=O)c2ccccc2C1=O (stereo not given) | 2.44
CCOC(=O)C(CCc1ccccc1)NC(C)C(=O)N1Cc2cc(OC)c(OC)cc2CC1C(=O)O (stereo not given) | -6.15
CCC(=O)OC1C(N(C)C)CC(C)O[C@H]1O[C@H]1[C@H](C)[C@@H](O[C@H]2CC(OC)[C@@H](O)C(C)O2)[C@H](C)C(=O)O[C@@H](CC)[C@](C)(O)[C@@H](O)[C@H](C)C(=O)[C@@H](C)C[C@]1(C)O (stereo not given in full) | -3.62
C[C@]12CC[C@@H]3c4ccc(O)cc4CC[C@H]3[C@@H]1C[C@H](O)C2O (stereo not given in full) | 0.227
Oc1cc2cc(CCN3CCN(c4nsc5ccccc45)CC3)c(Cl)cc2[nH]1 | 2.69
CC1=C[C@@H](O)CC(C)(C)[C@@H]1/C=C/C(C)=C/C=C/C(C)=C/C=C/C=C(C)/C=C/C=C(C)/C=C/C1=C(C)C[C@H](O)CC1(C)C | 0
